Measurements taken from ChEMBL document CHEMBL3988442, “University of Dundee, Small-Polar-MMV Screening Library” (2021).
Entries with a potency or affinity are not part of this list.

These compounds were tested against T1, Ubiquitin-activating enzyme e1, putative (Leishmania donovani (strain BPK282A1)) (UniProt E9BSI1) (assay: Leishmania donovani Ubiquitin Activating Enzyme (LdE1)). Conditions: 30 µM.
T1 sequence (whole entry): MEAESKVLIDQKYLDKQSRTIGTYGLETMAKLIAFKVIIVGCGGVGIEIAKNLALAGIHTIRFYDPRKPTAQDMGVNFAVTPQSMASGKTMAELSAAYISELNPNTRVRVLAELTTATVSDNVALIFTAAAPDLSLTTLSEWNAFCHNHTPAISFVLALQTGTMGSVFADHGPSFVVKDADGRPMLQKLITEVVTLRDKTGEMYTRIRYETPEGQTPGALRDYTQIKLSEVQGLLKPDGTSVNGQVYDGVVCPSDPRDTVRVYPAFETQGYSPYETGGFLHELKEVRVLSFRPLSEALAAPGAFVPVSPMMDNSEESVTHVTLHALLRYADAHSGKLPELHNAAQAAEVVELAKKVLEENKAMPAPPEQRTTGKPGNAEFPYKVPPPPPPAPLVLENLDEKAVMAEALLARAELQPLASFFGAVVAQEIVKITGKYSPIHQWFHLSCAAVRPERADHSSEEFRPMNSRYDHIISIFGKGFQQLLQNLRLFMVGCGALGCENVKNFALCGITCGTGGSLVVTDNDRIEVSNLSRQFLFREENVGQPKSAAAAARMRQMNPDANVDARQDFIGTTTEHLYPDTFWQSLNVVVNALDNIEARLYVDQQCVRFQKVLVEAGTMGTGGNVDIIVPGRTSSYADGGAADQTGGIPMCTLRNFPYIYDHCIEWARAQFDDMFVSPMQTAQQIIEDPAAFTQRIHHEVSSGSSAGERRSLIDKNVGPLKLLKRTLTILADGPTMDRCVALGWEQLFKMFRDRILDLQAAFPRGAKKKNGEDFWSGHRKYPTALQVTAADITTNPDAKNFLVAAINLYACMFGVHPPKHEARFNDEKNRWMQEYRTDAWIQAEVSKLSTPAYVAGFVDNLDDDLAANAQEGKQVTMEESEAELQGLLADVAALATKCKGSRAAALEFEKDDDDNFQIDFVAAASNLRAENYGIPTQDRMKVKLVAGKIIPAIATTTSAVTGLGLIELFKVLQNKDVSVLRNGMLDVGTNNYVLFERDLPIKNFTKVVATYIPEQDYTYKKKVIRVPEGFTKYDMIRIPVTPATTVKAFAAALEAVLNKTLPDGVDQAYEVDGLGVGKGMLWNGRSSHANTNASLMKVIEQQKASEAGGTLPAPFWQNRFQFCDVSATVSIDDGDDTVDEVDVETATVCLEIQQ
Type: functional
Design: scale not given: direction of the effect not stated beside the values
In the case of `CN(C)C(=O)COC[C@]12COC[C@H]1CN(CC1CCC1)C2`, the Percent Effect is reported as 2.7%.
`COCCN1CC[C@H](O)[C@@H]1Cc1ccccc1` gave a Percent Effect of 12%.
`Cc1cc(O)nc(C2CCCN(Cc3ccncc3)C2)n1` (stereo not given) gave a Percent Effect of 14.9%.
Work on `CN(C)C(=O)c1ccc2c(c1)N(C)C(CC(=O)NCc1ccno1)CO2` (stereo not given) yielded a Percent Effect of 6.94%.
With `COc1c(CNCc2ccc(C(=O)NC3CC3)cc2)c(C)nn1C` the Percent Effect was 8.86%.
Work on `CN(C)CC1CN(C(=O)NCc2ccccc2)Cc2nccn2C1` (stereo not given) yielded a Percent Effect of 13.7%.
`CC(=O)NCC(=O)N1CCC2(CC1)CN(c1cccnc1)C(=O)CO2` was tested, and the Percent Effect was 13.5%.
`O=C(NCCN1CCOCC1)c1cc(-c2ccc3c(c2)CCO3)n[nH]1` showed a Percent Effect of 9.33%.
`CC(C)c1cc(NC(=O)CN2CCCC2Cn2cccn2)on1` (stereo not given) showed a Percent Effect of 5.26%.
Compound `CCC(=O)Nc1nnc(CCCOc2ccccc2)s1` has a Percent Effect of -1.33%.
For `Cc1cc(C)n(C2CCCN(C(=O)C3=NN(C)C(=O)CC3)C2)n1` (stereo not given), the Percent Effect was 18.9%.
Compound `CC1CCc2nc(O)c(C(=O)NCc3cccc(F)c3)cc2C1` (stereo not given) has a Percent Effect of -12%.
`Cc1nc2c(c(NC3CC3)n1)CCN(C(=O)C(C)(C)O)CC2` was tested, and the Percent Effect was 10.8%.
Work on `CCCN1CCC(N(Cc2ncc(C)o2)C(C)=O)C1` (stereo not given) yielded a Percent Effect of 0%.
In the case of `O=C1NCCN1C1CCCN(Cc2coc(-c3ccc(F)cc3)n2)C1` (stereo not given), the Percent Effect is reported as -8.11%.
For `Cc1noc(C)c1CN(C)CC1CCCN1c1cccnn1` (stereo not given), the Percent Effect was 13%.
For `Cc1noc(C)c1CN1C(=O)[C@H]2CC[C@@H]1CN(Cc1cccnc1N)C2`, the Percent Effect was 1.39%.
`Cc1cc(C)n(CC2CCCCN2Cc2cscn2)n1` (stereo not given) showed a Percent Effect of 13%.
`Cc1cc(CNC(=O)C2CCCCN2C(=O)OC(C)(C)C)no1` (stereo not given) showed a Percent Effect of 2.7%.
In the case of `O=C(c1csc(-c2cccs2)n1)N1CCCC1Cn1cccn1` (stereo not given), the Percent Effect is reported as 10.5%.
`O=C(CSCC1CC1)N1CCCC(c2nccn2Cc2ccncc2)C1` (stereo not given) showed a Percent Effect of 15.3%.
Work on `CCN1CC(C(=O)N2CCC(Oc3ccccc3Cl)CC2)CC1=O` (stereo not given) yielded a Percent Effect of 2.74%.
For `CNC(=O)CCNC(=O)c1cccc(Cn2nc(C)cc2C)c1`, the Percent Effect was 4.17%.
`CN(CC(=O)N1CCCC1Cn1cccn1)C1CC1` (stereo not given) showed a Percent Effect of 10.1%.
`O=C(Cn1nc(-c2ccc(F)cc2)oc1=O)Nc1ccccc1` was tested, and the Percent Effect was 21.1%.
Compound `Cc1cnccc1N1CCCN(C(=O)CCCc2cn[nH]c2)CC1` has a Percent Effect of 11%.
`Cc1ncccc1CNCC1CCN(CC(O)c2ccccc2)CC1` (stereo not given) showed a Percent Effect of 13.9%.
For `CCc1nc(CN(C)C2CCN(Cc3cnc(C)cn3)C2)no1` (stereo not given), the Percent Effect was 27.9%.
With `CSc1ccc(NC(=O)Nc2ccc3c(c2)N(S(C)(=O)=O)CC3)cc1` the Percent Effect was -23.4%.
`O=C(Cn1ccc2c(Cl)cccc21)N[C@@H](C(=O)O)c1ccccc1` was tested, and the Percent Effect was 4%.
With `Cc1ccc(C2CSCCN2C(=O)c2ccsc2)o1` (stereo not given) the Percent Effect was 8.11%.
In the case of `COc1ccc(NC(=O)CNc2ccc(Br)cc2F)cc1`, the Percent Effect is reported as 5.26%.
For `CNS(=O)(=O)c1cccc(CNc2cc(C(F)(F)F)ccn2)c1`, the Percent Effect was 5.41%.
`CN(C)c1ccc(CCNC(=O)C2CCC(=O)N(C3CCCC3)C2)cc1` (stereo not given) gave a Percent Effect of 8%.
Compound `CC(C)c1nn(C)c(N2CCOCC2)c1CN[C@H](C)CO` has a Percent Effect of 7.89%.
Compound `Cc1nccn1CC1CCCN1S(=O)(=O)Cc1ccon1` (stereo not given) has a Percent Effect of 20.2%.
In the case of `COc1cccc(OCCNC(=O)CN2CCN(C)CC2C)c1` (stereo not given), the Percent Effect is reported as 13.5%.
With `Cc1cc(C)cc(N(C)S(=O)(=O)c2cc(C(=O)O)cs2)c1` the Percent Effect was 5.41%.
`CCOc1cccc(C(C)NCc2ccc(OC)c(OC)c2OC)c1` (stereo not given) gave a Percent Effect of 16%.
Compound `CC(NC(=O)CNCCn1cccn1)c1ccc2c(c1)CCCC2` (stereo not given) has a Percent Effect of 13%.
